Measurements: publication PMC7862700, “An all-to-all approach to the identification of sequence-specific readers for epigenetic DNA modifications on cytosine”

Legend:
Experiment in all cases: DAPPL (digital affinity profiling via proximity ligation, sequencing); 10 mM Tris-HCl pH 7.5, 50 mM NaCl, 1 mM DTT, 4% glycerol, room temperature, 30 min; GST-TFs on glutathione beads, 16-mer random dsDNA library, 0.1% formaldehyde crosslink after washing; high values mean tight binding
Conditions in all cases: protein: recombinant; tags: N-terminal GST; dsDNA, one strand shown
[1] = target: T1, FLI1 (Homo sapiens, UniProt Q01543 1-452)
T1 sequence: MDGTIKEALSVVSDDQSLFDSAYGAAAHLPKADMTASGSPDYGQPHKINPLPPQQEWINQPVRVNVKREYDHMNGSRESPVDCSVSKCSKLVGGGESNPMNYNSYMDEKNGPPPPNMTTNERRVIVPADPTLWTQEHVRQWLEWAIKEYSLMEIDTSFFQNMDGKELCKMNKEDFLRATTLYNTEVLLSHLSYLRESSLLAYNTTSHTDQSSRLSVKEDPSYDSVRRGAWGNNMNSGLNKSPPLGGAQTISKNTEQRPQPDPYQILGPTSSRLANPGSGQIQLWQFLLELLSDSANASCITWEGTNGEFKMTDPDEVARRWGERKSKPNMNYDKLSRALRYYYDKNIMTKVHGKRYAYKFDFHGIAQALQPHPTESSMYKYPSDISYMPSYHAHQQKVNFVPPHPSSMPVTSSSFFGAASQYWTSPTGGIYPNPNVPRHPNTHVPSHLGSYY
Summary of the method: (§1)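 GST fusions of human transcription factors were expressed in yeast and captured with glutathione beads. Once given DNA barcodes and pooled alongside a tag-only sample, they were incubated for 30 min at room temperature with 200 nmole of a random double-stranded 16-mer DNA library in Tris/NaCl/DTT/glycerol buffer, then washed, crosslinked (0.1% formaldehyde), proximity-ligated, PCR-amplified and sequenced on an Illumina NextSeq500. The binding signal of each hexamer is its read frequency for a factor divided by its frequency for the tag-only sample.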

[2] = target: SPI1 (Homo sapiens, UniProt P17947 1-270)
Summary of the method: as §1

[3] = target: T2, ELK3 (Homo sapiens, UniProt P41970 1-407)
T2 sequence: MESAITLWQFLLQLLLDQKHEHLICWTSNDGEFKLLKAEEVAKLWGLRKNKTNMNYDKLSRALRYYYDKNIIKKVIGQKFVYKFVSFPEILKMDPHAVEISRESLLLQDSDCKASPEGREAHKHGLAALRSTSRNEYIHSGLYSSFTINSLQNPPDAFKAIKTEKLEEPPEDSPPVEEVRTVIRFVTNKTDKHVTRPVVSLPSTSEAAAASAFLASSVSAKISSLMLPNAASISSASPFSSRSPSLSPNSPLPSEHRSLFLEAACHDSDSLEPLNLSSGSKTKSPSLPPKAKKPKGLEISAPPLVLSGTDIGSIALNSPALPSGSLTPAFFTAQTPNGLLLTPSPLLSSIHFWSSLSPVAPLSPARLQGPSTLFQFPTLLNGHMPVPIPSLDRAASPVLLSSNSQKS
Summary of the method: as §1

[4] = target: T3, ELF5 (Homo sapiens, UniProt Q9UKW6-2 1-255)
T3 sequence: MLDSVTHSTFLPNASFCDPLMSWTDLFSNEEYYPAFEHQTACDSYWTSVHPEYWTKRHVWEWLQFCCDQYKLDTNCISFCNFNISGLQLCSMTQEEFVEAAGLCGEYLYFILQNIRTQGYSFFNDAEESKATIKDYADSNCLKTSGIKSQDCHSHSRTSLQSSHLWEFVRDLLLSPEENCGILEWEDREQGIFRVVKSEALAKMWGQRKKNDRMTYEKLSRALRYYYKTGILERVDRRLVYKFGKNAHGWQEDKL
Summary of the method: as §1

[5] = target: CRX (Homo sapiens, UniProt O43186 1-299)
Chain of CRX (O43186 whole entry): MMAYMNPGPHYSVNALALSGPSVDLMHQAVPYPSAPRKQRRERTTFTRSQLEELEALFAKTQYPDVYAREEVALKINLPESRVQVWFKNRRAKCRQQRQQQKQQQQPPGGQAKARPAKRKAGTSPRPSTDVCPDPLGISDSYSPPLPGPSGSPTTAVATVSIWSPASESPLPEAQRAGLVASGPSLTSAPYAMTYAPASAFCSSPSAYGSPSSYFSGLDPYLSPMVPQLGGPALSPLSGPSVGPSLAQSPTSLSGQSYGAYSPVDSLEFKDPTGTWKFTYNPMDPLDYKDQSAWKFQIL
Summary of the method: as §1

Row | Sequence | binding signal [1] | binding signal [2] | binding signal [3] | binding signal [4] | binding signal [5]
1 | TGGGGT | 1.02 fold enrichment (6-mer frequency, TF over GST control) | 1.04 fold enrichment (6-mer frequency, TF over GST control) | 1.17 fold enrichment (6-mer frequency, TF over GST control) | 1.01 fold enrichment (6-mer frequency, TF over GST control) | –
2 | ACACGC | 1.15 fold enrichment (6-mer frequency, TF over GST control) | – | 1.12 fold enrichment (6-mer frequency, TF over GST control) | 1.02 fold enrichment (6-mer frequency, TF over GST control) | –
3 | AAGGGC | 1.06 fold enrichment (6-mer frequency, TF over GST control) | – | 1.18 fold enrichment (6-mer frequency, TF over GST control) | 1.04 fold enrichment (6-mer frequency, TF over GST control) | –
4 | TCGTCC | 1.1 fold enrichment (6-mer frequency, TF over GST control) | 1.03 fold enrichment (6-mer frequency, TF over GST control) | 1.18 fold enrichment (6-mer frequency, TF over GST control) | 1.02 fold enrichment (6-mer frequency, TF over GST control) | –
5 | AGGACC | 1.13 fold enrichment (6-mer frequency, TF over GST control) | – | 1.15 fold enrichment (6-mer frequency, TF over GST control) | 1.1 fold enrichment (6-mer frequency, TF over GST control) | –
6 | TGCAAG | 1.09 fold enrichment (6-mer frequency, TF over GST control) | 1 fold enrichment (6-mer frequency, TF over GST control) | – | 1.05 fold enrichment (6-mer frequency, TF over GST control) | –
7 | GGTCAC | 1.08 fold enrichment (6-mer frequency, TF over GST control) | – | – | – | –
8 | TGGGCA | 1.05 fold enrichment (6-mer frequency, TF over GST control) | 1.08 fold enrichment (6-mer frequency, TF over GST control) | 1.19 fold enrichment (6-mer frequency, TF over GST control) | – | –
9 | GGTACA | 1.03 fold enrichment (6-mer frequency, TF over GST control) | – | – | 1 fold enrichment (6-mer frequency, TF over GST control) | –
10 | CAGCAT | 1.04 fold enrichment (6-mer frequency, TF over GST control) | – | 1.19 fold enrichment (6-mer frequency, TF over GST control) | – | –
11 | CGCGTT | 1.1 fold enrichment (6-mer frequency, TF over GST control) | – | 1.06 fold enrichment (6-mer frequency, TF over GST control) | 1.02 fold enrichment (6-mer frequency, TF over GST control) | –
12 | GTAACC | 1.04 fold enrichment (6-mer frequency, TF over GST control) | 1.01 fold enrichment (6-mer frequency, TF over GST control) | 1.04 fold enrichment (6-mer frequency, TF over GST control) | 1.07 fold enrichment (6-mer frequency, TF over GST control) | –
13 | ACCGGC | 1.07 fold enrichment (6-mer frequency, TF over GST control) | 1.17 fold enrichment (6-mer frequency, TF over GST control) | 1.11 fold enrichment (6-mer frequency, TF over GST control) | 1.11 fold enrichment (6-mer frequency, TF over GST control) | –
14 | TGCGCC | 1.17 fold enrichment (6-mer frequency, TF over GST control) | 1.22 fold enrichment (6-mer frequency, TF over GST control) | 1.07 fold enrichment (6-mer frequency, TF over GST control) | 1.11 fold enrichment (6-mer frequency, TF over GST control) | –
15 | CGCCGG | 1.01 fold enrichment (6-mer frequency, TF over GST control) | – | 1.08 fold enrichment (6-mer frequency, TF over GST control) | 1.02 fold enrichment (6-mer frequency, TF over GST control) | –
16 | CCAAGC | 1.01 fold enrichment (6-mer frequency, TF over GST control) | – | – | – | –
17 | CCCAAG | 1.09 fold enrichment (6-mer frequency, TF over GST control) | 1.03 fold enrichment (6-mer frequency, TF over GST control) | 1 fold enrichment (6-mer frequency, TF over GST control) | – | –
18 | ACGCGG | 1.04 fold enrichment (6-mer frequency, TF over GST control) | 1.02 fold enrichment (6-mer frequency, TF over GST control) | 1.05 fold enrichment (6-mer frequency, TF over GST control) | 1.07 fold enrichment (6-mer frequency, TF over GST control) | –

Row | Sequence | binding signal [1] | binding signal [2] | binding signal [3] | binding signal [4] | binding signal [5]
19 | ACGGTA | 1.02 fold enrichment (6-mer frequency, TF over GST control) | – | – | 1.05 fold enrichment (6-mer frequency, TF over GST control) | –
20 | GCTAAC | 1.11 fold enrichment (6-mer frequency, TF over GST control) | 1.1 fold enrichment (6-mer frequency, TF over GST control) | 1.18 fold enrichment (6-mer frequency, TF over GST control) | – | –
21 | TGGCTG | 1.11 fold enrichment (6-mer frequency, TF over GST control) | 1.02 fold enrichment (6-mer frequency, TF over GST control) | – | 1.01 fold enrichment (6-mer frequency, TF over GST control) | –
22 | CGTTGT | 1.15 fold enrichment (6-mer frequency, TF over GST control) | – | – | 1.07 fold enrichment (6-mer frequency, TF over GST control) | –
23 | AACCGC | 1.15 fold enrichment (6-mer frequency, TF over GST control) | 1.04 fold enrichment (6-mer frequency, TF over GST control) | 1.07 fold enrichment (6-mer frequency, TF over GST control) | 1 fold enrichment (6-mer frequency, TF over GST control) | 1.02 fold enrichment (6-mer frequency, TF over GST control)
24 | AGCGCT | 1.1 fold enrichment (6-mer frequency, TF over GST control) | – | 1.14 fold enrichment (6-mer frequency, TF over GST control) | 1 fold enrichment (6-mer frequency, TF over GST control) | 1.01 fold enrichment (6-mer frequency, TF over GST control)
25 | TCAGTT | 1.02 fold enrichment (6-mer frequency, TF over GST control) | – | 1.09 fold enrichment (6-mer frequency, TF over GST control) | – | –
26 | GCAAAC | 1.04 fold enrichment (6-mer frequency, TF over GST control) | 1.07 fold enrichment (6-mer frequency, TF over GST control) | 1.04 fold enrichment (6-mer frequency, TF over GST control) | – | –
27 | CGCGTA | 1.07 fold enrichment (6-mer frequency, TF over GST control) | – | – | – | –
28 | CCGCAG | 1.12 fold enrichment (6-mer frequency, TF over GST control) | 1.11 fold enrichment (6-mer frequency, TF over GST control) | 1.14 fold enrichment (6-mer frequency, TF over GST control) | 1.04 fold enrichment (6-mer frequency, TF over GST control) | –
29 | GGCTAC | 1.17 fold enrichment (6-mer frequency, TF over GST control) | – | 1.19 fold enrichment (6-mer frequency, TF over GST control) | 1.16 fold enrichment (6-mer frequency, TF over GST control) | –
30 | ACGCCG | 1.15 fold enrichment (6-mer frequency, TF over GST control) | 1.09 fold enrichment (6-mer frequency, TF over GST control) | 1.11 fold enrichment (6-mer frequency, TF over GST control) | – | –
31 | ATAGCC | 1.03 fold enrichment (6-mer frequency, TF over GST control) | – | 1.01 fold enrichment (6-mer frequency, TF over GST control) | – | 1.02 fold enrichment (6-mer frequency, TF over GST control)
32 | CGTTTG | 1.05 fold enrichment (6-mer frequency, TF over GST control) | – | 1 fold enrichment (6-mer frequency, TF over GST control) | 1.1 fold enrichment (6-mer frequency, TF over GST control) | –
33 | TCAAGC | 1.03 fold enrichment (6-mer frequency, TF over GST control) | – | 1.09 fold enrichment (6-mer frequency, TF over GST control) | – | 1.06 fold enrichment (6-mer frequency, TF over GST control)
34 | TCACCG | 1.06 fold enrichment (6-mer frequency, TF over GST control) | 1.06 fold enrichment (6-mer frequency, TF over GST control) | 1.13 fold enrichment (6-mer frequency, TF over GST control) | 1.01 fold enrichment (6-mer frequency, TF over GST control) | –
35 | CAATGG | 1.14 fold enrichment (6-mer frequency, TF over GST control) | 1.04 fold enrichment (6-mer frequency, TF over GST control) | – | – | –
36 | CGCACG | 1.1 fold enrichment (6-mer frequency, TF over GST control) | – | 1.02 fold enrichment (6-mer frequency, TF over GST control) | 1.02 fold enrichment (6-mer frequency, TF over GST control) | –
